Assay results taken from PubChem BioAssay AID1159580 (chemical genetic matrix, 2015).
Among all 5,500 compounds or so, about 2,000 (36%) were called active. Roughly 18% stayed inconclusive and do not appear here. Rule as the data show it: active = normalized growth mostly below about 0.91 (no sharp cut-off); inconclusive = no clear call, values can overlap the other calls; inactive = mostly above about 0.92. Some of the results follow.

Test: chemical genetic growth profiling, strain panel (AID 1159580);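 also: tested at 20 µM; growth read once vehicle control cultures reached saturation at 30 °C; 1 = growth at the plate median or of vehicle wells; lower values mean less growth of the strain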
Details: growth OD

Measured: normalized growth

N#CCCN1C(=O)C2(OCCO2)c2ccccc21
inactive: S. cerevisiae deletion strains, locus YAL013W, strain DEP1, hits give low values 1.01 | S. cerevisiae deletion strains, locus YBR229C, strain ROT2, hits give low values 1.01 | S. cerevisiae deletion strains, locus YCL061C, strain MRC1, hits give low values 1 | S. cerevisiae deletion strains, locus YDL101C, strain DUN1, hits give low values 0.976 | S. cerevisiae deletion strains, locus YDR150W, strain NUM1, hits give low values 0.977 | S. cerevisiae deletion strains, locus YEL061C, strain CIN8, hits give low values 0.997 | S. cerevisiae deletion strains, locus YGR078C, strain PAC10, hits give low values 1 | S. cerevisiae deletion strains, locus YHR030C, strain SLT2, hits give low values 1 | S. cerevisiae deletion strains, locus YHR087W, strain rtc3, hits give low values 0.991 | S. cerevisiae deletion strains, locus YJL187C, strain SWE1, hits give low values 1 | S. cerevisiae deletion strains, locus YJR043C, strain POL32, hits give low values 1 | S. cerevisiae deletion strains, locus YJR075W, strain HOC1, hits give low values 1 | S. cerevisiae deletion strains, locus YLR039C, strain RIC1, hits give low values 1.02 | S. cerevisiae deletion strains, locus YLR058C, strain SHM2 (second series), hits give low values 1 | S. cerevisiae deletion strains, locus YLR085C, strain ARP6, hits give low values 1.02 | S. cerevisiae deletion strains, locus YLR262C, strain YPT6, hits give low values 1.02 | S. cerevisiae deletion strains, locus YML094W, strain GIM5, hits give low values 0.986 | S. cerevisiae deletion strains, locus YMR219W, strain ESC1, hits give low values 1.01 | S. cerevisiae deletion strains, locus YMR263W, strain SAP30, hits give low values 1.05 | S. cerevisiae deletion strains, locus YMR307W, strain GAS1, hits give low values 1.05 | S. cerevisiae deletion strains, locus YNL153C, strain GIM3, hits give low values 1.02 | S. cerevisiae deletion strains, locus YNL298W, strain CLA4 (second series), hits give low values 1 | S. cerevisiae deletion strains, locus YNL322C, strain KRE1, hits give low values 0.997 | S. cerevisiae deletion strains, locus YNR030W, strain Alg12, hits give low values 1 | S. cerevisiae deletion strains, locus YOL006C, strain TOP1, hits give low values 1.02 | S. cerevisiae deletion strains, locus YPL055C, strain LGE1, hits give low values 1.02 | S. cerevisiae deletion strains, locus YPL241C, strain CIN2, hits give low values 1.01 | S. cerevisiae deletion strains, locus YPR135W, strain CTF4, hits give low values 1.09 | S. cerevisiae strains, strain wild type, hits give low values 1.02
